The values that follow come from PubChem BioAssay (NCATS).

Assay [1] addresses Estrogen receptor (Homo sapiens) (UniProt P03372). The experiment in a line: qHTS assay for small molecule antagonists of estrogen receptor alpha signaling (AID 588513; active = well fitted curve in the direction sought with a large enough effect in the signal ratio, with a control signal flat, not every such curve was filed as active; the % refers to the signal ratio; also: % is scaled to controls: 0 for no effect and ±100 for the full control effect). Put shortly: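 Antagonist-mode qHTS in ER-alpha-UAS-bla HEK 293 cells: compound titration, 0.5nM estradiol for 18 h, CCF4 fluorescence, Hill-derived IC50.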
Background: Quantitative high-throughput screening tests each substance at several concentrations.

In assay [2] the target is Bile acid receptor (Homo sapiens) (UniProt Q96RI1). As to the kind of experiment: qHTS assay for small molecule agonists of farnesoid X receptor signaling (AID 588527).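 Also: series mostly up to about 77 µM; 0% = vehicle basal and 100% = reference agonist.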 Conditions: HEK293T FXR-UAS-bla, beta-lactamase ratio, 16 h; active compounds read high. Put shortly:
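Agonist-mode beta-lactamase reporter in GeneBLAzer FXR-UAS-bla HEK293T cells, titration up to 92 uM, 16 h exposure at 37 C, CCF4 fluorescence. Response scaled to DMSO (0%) and 100 uM chenodeoxycholic acid (100%), then Hill-fitted for EC50 and efficacy.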

Assay [3] has as its target Glucocorticoid receptor (Homo sapiens) (UniProt P04150). The experiment in a line: qHTS assay for small molecule agonists of glucocorticoid receptor signaling (AID 588532; active = well fitted curve in the direction sought with a large enough effect in the signal ratio, with a control signal flat; the % refers to the signal ratio;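 also: 100% = dexamethasone at 0.1 µM and 0% = DMSO only wells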). Conditions: HeLa MMTV-bla, beta-lactamase ratio, agonist, 18 h; active compounds read high; percent of dexamethasone control, DMSO zero. Put shortly:
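Titration series, up to 92 uM, applied to GRE-bla HeLa cells for 18 h at 37 C. Detection by CCF4 FRET substrate after 2 h at RT.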

The target of assay [4] is Ubiquitin carboxyl-terminal hydrolase 1 (Homo sapiens) (UniProt O94782). The experiment in a line: Inhibitors of USP1/UAF1: Pilot qHTS (AID 504865; active = well fitted inhibition curve with a large enough effect;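 also: rhodamine fluorescence freed from ubiquitin-rhodamine substrate followed over time; top concentration of the series differs between compounds; % is scaled to controls: 0 for no effect and ±100 for the full control effect; nearly all actives have a fitted effect of over 35% in size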). Put shortly:
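Enzyme-free wells gave the negative control, while test wells held 1nM USP1/UAF1 preincubated with compound for 15 min at room temperature. Ub-Rho at 150nM final started the reaction, and fluorescence at 480/540 nm was recorded kinetically.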

Assay [5] concerns the target Bile acid receptor (Homo sapiens) (UniProt Q96RI1). As to the kind of experiment: qHTS assay for small molecule antagonists of farnesoid X receptor signaling (AID 588526). Also: potency is read from the fitted curve at half-maximal effect. Put shortly:
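Concentration-response titrations were fitted to the Hill equation for half-maximal inhibition and maximal response, with data normalised to 50 uM chenodeoxycholic acid and DMSO control wells. Cells: FXR-UAS-bla HEK293T, dialyzed FBS.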

In assay [6] the target is Androgen receptor (Homo sapiens) (UniProt P10275). The experiment in a line: qHTS assay for small molecule agonists of androgen receptor signaling (AID 588515; active = well fitted curve in the direction sought with a large enough effect in the signal ratio, with a control signal flat; the % refers to the signal ratio; also: % is scaled to controls: 0 for no effect and ±100 for the full control effect). As to conditions: AR-UAS-bla HEK293, beta-lactamase ratio, agonist 16 h; active compounds read high. Put shortly: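 EC50 and efficacy came from Hill fits of titrations (up to 92 uM) normalized to 30 nM R1881 as 100% and DMSO as 0%. Compound exposure was 16 h at 37 C on AR-UAS-bla HEK293 cells, with a 405/460/530 nm CCF4 fluorescence read.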
Androgen receptor (Homo sapiens), sequence (P10275 whole entry, looked up): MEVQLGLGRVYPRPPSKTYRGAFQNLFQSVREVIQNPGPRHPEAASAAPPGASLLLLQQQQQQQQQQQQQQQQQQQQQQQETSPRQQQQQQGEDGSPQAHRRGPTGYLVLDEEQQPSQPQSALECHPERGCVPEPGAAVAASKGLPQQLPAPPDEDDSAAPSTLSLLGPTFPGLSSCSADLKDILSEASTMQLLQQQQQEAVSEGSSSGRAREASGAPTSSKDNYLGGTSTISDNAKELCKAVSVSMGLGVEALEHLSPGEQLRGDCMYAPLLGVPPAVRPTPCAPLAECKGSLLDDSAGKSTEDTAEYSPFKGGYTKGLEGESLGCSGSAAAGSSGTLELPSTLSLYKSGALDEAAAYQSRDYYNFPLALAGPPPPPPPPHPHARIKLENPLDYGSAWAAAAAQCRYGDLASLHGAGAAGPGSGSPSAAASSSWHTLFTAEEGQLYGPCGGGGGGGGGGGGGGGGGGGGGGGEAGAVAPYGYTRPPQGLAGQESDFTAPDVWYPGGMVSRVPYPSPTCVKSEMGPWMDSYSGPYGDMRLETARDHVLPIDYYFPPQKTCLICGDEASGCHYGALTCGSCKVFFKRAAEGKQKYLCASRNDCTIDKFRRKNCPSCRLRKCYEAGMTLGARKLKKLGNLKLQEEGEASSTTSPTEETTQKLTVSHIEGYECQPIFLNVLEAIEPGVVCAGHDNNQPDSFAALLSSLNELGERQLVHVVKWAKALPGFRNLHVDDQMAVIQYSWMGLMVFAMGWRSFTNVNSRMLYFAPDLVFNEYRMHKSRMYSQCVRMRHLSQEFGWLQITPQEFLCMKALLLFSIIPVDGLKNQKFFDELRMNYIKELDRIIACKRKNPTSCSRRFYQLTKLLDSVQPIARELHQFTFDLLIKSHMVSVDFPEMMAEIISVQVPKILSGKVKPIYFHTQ

The target is the same in assay [7]. The experiment in a line: qHTS assay for small molecule antagonists of androgen receptor signaling (AID 588516; active = well fitted curve in the direction sought with a large enough effect in the signal ratio, with a control signal flat, not every such curve was filed as active; the % refers to the signal ratio; also: % is scaled to controls: 0 for no effect and ±100 for the full control effect). Put shortly: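 Compounds tested in titration against 10 nM R1881 in AR-responsive bla reporter HEK 293 cells; CCF4 fluorescence (460/530 nm) after 16 h exposure gave IC50 and efficacy.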
Assay [8] concerns the target Estrogen receptor (Homo sapiens) (UniProt P03372). As to the kind of experiment: qHTS assay for small molecule agonists of estrogen receptor alpha signaling (AID 588514). Also: nearly all actives have a fitted effect of over 70% in size. Also: potency is read from the fitted curve at half-maximal effect.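 As to activation: 0% = vehicle only and 100% = reference agonist.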 Put shortly:
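Reporter-gene assay. […] controls beta-lactamase in HEK 293 GripTite cells; after 18 hrs with compound, CCF4 substrate is added for 2 hrs and fluorescence is read.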

Assay [9] deals with DNA dC->dU-editing enzyme APOBEC-3G (Homo sapiens) (UniProt Q9HC16). As to the kind of experiment: qHTS for inhibitors of Vif-A3G interactions: Validation (AID 588379; active = well fitted inhibition curve with a large enough effect; also: 0% is about no effect). Put shortly: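 HeLa cells stably expressing Vif and A3G-eYFP, 700 cells/well, incubated overnight at 37 deg C, then exposed to compound overnight at 37 deg C. Inhibition of Vif-mediated degradation read as increased yellow fluorescence (Ex 488/Em 500-530) by laser-scanning cytometry.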
DNA dC->dU-editing enzyme APOBEC-3G (Homo sapiens), sequence (Q9HC16 whole entry, looked up): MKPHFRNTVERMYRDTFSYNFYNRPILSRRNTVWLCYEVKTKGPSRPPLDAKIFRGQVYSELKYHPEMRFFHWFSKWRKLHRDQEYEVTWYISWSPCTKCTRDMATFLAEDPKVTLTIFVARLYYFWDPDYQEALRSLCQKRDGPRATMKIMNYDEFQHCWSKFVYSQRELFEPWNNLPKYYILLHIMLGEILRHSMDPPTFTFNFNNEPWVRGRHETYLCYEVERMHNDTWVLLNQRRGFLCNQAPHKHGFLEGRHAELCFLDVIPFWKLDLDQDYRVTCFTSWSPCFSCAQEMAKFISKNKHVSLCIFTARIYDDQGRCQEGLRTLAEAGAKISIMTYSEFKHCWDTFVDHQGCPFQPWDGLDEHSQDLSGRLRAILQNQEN

Structures are written as SMILES. Several values for one entry are separate records, joined by “and”; a condition that tells them apart may be missing. Equal entries are not always repeated. Values without a mark were called inactive. Records with an inconclusive call do not appear. Activity calls are given as the source filed them. Unless noted, calls follow the shape of the full dose curve.

Glucocorticoid receptor (Homo sapiens), sequence (P04150 whole entry, looked up): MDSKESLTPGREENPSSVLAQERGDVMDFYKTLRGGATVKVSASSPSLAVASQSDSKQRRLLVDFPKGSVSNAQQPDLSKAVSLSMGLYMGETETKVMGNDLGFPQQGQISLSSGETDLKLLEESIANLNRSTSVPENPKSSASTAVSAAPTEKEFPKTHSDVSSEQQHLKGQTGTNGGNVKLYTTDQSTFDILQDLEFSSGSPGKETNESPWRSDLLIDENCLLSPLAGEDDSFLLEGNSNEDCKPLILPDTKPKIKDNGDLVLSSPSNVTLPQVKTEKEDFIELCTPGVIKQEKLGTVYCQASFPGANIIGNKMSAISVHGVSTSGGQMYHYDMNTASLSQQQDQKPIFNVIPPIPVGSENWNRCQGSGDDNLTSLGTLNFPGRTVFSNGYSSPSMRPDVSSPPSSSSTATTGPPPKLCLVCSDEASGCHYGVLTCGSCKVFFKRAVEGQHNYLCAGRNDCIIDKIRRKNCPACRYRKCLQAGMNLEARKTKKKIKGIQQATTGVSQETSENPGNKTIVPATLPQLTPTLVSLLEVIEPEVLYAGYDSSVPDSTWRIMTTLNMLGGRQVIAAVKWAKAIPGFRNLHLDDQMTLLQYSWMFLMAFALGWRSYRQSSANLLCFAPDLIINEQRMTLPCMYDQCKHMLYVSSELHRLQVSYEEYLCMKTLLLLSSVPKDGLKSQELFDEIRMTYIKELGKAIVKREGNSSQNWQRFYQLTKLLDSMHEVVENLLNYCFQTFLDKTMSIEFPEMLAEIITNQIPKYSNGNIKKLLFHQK
Ubiquitin carboxyl-terminal hydrolase 1 (Homo sapiens), sequence (O94782 whole entry, looked up): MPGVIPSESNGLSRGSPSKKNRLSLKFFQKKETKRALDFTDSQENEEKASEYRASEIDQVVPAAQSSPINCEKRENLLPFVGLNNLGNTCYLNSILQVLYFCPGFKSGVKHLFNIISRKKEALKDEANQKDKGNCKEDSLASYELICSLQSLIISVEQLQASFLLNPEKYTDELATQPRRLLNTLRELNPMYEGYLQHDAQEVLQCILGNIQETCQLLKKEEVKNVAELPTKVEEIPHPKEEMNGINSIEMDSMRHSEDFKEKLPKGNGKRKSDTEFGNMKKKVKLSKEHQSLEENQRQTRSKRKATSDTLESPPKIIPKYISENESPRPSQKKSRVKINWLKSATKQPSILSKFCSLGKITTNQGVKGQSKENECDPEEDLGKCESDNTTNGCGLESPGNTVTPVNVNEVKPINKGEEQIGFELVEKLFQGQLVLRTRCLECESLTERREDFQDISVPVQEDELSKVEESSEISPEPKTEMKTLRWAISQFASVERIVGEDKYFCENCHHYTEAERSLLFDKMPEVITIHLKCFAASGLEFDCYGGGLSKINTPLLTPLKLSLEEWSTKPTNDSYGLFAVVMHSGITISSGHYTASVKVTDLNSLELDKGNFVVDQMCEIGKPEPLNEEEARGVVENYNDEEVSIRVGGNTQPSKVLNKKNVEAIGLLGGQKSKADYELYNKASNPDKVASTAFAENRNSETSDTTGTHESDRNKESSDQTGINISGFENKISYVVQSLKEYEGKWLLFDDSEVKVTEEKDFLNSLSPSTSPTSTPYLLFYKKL
Estrogen receptor (Homo sapiens), sequence (P03372 whole entry, looked up): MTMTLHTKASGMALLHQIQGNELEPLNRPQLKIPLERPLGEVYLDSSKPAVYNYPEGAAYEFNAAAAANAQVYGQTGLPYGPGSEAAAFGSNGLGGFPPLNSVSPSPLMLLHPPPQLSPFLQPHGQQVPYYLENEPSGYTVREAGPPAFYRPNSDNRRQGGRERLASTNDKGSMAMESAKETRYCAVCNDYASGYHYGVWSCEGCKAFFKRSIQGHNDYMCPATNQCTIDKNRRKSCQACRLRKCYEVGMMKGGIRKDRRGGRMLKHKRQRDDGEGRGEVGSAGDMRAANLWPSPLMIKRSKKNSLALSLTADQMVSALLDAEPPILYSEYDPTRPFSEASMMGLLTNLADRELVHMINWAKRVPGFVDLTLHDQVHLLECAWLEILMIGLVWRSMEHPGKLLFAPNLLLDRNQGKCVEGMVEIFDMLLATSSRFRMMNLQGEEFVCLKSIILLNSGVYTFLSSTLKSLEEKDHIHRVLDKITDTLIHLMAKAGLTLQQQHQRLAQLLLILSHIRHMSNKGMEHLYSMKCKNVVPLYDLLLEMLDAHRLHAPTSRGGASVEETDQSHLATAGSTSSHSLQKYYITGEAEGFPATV
Bile acid receptor (Homo sapiens), sequence (Q96RI1 whole entry, looked up): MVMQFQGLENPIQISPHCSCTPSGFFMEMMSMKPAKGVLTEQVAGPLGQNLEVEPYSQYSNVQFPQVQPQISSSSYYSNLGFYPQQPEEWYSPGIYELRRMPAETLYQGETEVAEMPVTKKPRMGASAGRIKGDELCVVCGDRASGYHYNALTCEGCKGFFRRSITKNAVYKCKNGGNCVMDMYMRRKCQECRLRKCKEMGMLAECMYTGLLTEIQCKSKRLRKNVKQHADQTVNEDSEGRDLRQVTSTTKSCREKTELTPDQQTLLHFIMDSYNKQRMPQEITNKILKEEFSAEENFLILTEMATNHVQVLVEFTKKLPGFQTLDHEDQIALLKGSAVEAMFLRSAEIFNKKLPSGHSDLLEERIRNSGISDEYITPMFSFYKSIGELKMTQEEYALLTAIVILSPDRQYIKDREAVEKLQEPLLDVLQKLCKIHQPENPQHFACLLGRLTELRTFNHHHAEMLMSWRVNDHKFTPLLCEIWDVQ

On to `NC(=Nc1ccccc1)Nc1ccccc1`, for which, in assay [1], the outcome was inactive. The activation in [2] is -1.85% and 0.0042%; in assay [3], -8.4%.

For `CCN(CC)CCN1C(=O)CN=C(c2ccccc2F)c2cc(Cl)ccc21`, the Potency result in assay [4] was “inactive”.

Turning to `Cc1ccnc2c1NC(=O)c1cccnc1N2C1CC1`, in [2], the activation was 5.2%.

On to `Oc1cccc2cccnc12`, for which the Potency result in assay [4] is “inactive”. Besides, in assay [2], the activation was -3.45% and -4.35%.

Turning to `Cc1cc(SCc2sc(-c3ccc(C(F)(F)F)c(F)c3)nc2C)ccc1OCC(=O)O`, the Potency result in assay [5] was “inactive”. In [2], the activation is -2.28%.

As for `CCOP(=S)(OCC)Oc1cc(C)nc(C(C)C)n1`, in assay [3], the activation is -2.71%.

As for `CCCCOCCOCCOCc1cc2c(cc1CCC)OCO2`, the activation in assay [2] was 1.08% and -5.21%.

`Oc1ccc(Cl)cc1Cc1ccccc1`: the activation in assay [6] was -12.3%; in assay [3] it was -0.163% and -0.754%. Besides, the call in assay [7] was inactive.

`C[C@H]1O[C@@H](O[C@H]2[C@@H](O)C[C@H](O[C@H]3[C@@H](O)C[C@H](O[C@H]4CC[C@@]5(C)[C@H](CC[C@@H]6[C@@H]5CC[C@]5(C)[C@@H](C7=CC(=O)OC7)CC[C@]65O)C4)O[C@@H]3C)O[C@@H]2C)C[C@H](O)[C@@H]1O`: the activation in assay [2] is -2.75%; in assay [3] it was -14.2%.

For the compound `CC(C)CC(N(C)C)C1(c2ccc(Cl)cc2)CCC1` (stereo not given), the Potency result in assay [4] is “inactive”.

Regarding `COC1=CC(=O)C[C@@H](C)[C@]12Oc1c(Cl)c(OC)cc(OC)c1C2=O`, the activation in assay [2] is 0.423%.

For the compound `Clc1ccc(COC(Cn2ccnc2)c2ccc(Cl)cc2Cl)cc1` (stereo not given), in [8], the Potency result was “inactive”. In addition, the activation in assay [2] is 9.99%; in [3], 9.41%.

For the compound `O=C(O)c1ccc2[nH]cc(CCCCN3CC=C(c4ccccc4)CC3)c2c1`, in assay [4], the Potency result was “inactive”.

With `C[C@]12CCC(=O)C(O)=C1CC[C@@H]1[C@@H]2CC[C@]2(C)C(=O)CC[C@@H]12`, in assay [1], the compound was classed as inactive. In addition, in assay [3], the activation is 2.34%.

Regarding `CC(C)(C)CC(C)(C)c1ccc(O)cc1`, the activation was 2.26% in assay [6], 3.19% in assay [2] and 4.7% in assay [3]. Further, the outcome in assay [7] was inactive. Also, the Potency result in [5] is “inactive”.

Take `CCc1nc(N)nc(N)c1-c1ccc(Cl)cc1`: the activation in assay [2] is -5.01% and -3.58%.

Take `C=C1CC[C@@]2(O)[C@H]3Cc4ccc(O)c5c4[C@@]2(CCN3CC2CC2)[C@H]1O5`: in [4], the Potency entry was “inactive”.

On to `N[C@@H](Cc1ccc(N(CCCl)CCCl)cc1)C(=O)O`, for which the Potency in [5] is 39.8 µM (active). For the same compound, the activation in assay [2] was 0.124%; in assay [3] it was 7.11% and 5.34%.

With `C[C@]12C/C(=C/O)C(=O)C[C@@H]1CC[C@@H]1[C@@H]2CC[C@@]2(C)[C@H]1CC[C@]2(C)O`, the Potency entry in assay [4] is “inactive”. The Potency in [8] is 0.562 µM (active). The activation in [2] is 1.58%; in assay [3], -7.95%.

Regarding `Cc1ccc(C)c(OCCCC(C)(C)C(=O)O)c1`, in assay [2], the activation was -2.62% and -0.135%.

Consider `CCCN(CCC)S(=O)(=O)c1ccc(C(=O)O)cc1`, for which the activation in assay [2] was -0.735% and 0.243%.

In the case of `CCN(C(C)=O)c1cccc(-c2ccnc3c(C#N)cnn23)c1`, the Potency entry in [4] is “inactive”.

`COC1(CS(=O)c2ccccc2)CCN(CCc2c[nH]c3ccc(F)cc23)CC1` (stereo not given): in assay [4], the Potency entry was “inactive”. In addition, in assay [9], the call was inactive.

As for `Nc1ccc(O)c(C(=O)O)c1`, the activation in assay [2] was -5.01% and -0.178%.

Regarding `NP(N)(=O)NC(=O)c1ccc(F)cc1`, in assay [4], the Potency result was “inactive”. Further, the compound was called inactive in assay [9].

For the compound `Oc1ccccc1-c1ccccc1`, the Potency result in assay [4] and in assay [8] was “inactive” throughout. Also, the call in [1] was inactive.

`CC[C@H](C)C(=O)O[C@H]1C[C@@H](C)C=C2C=C[C@H](C)[C@H](CC[C@@H]3C[C@@H](O)CC(=O)O3)[C@H]21`: in assay [2], the activation is -3.65%.

Consider `C#C[C@]1(O)CC[C@H]2[C@@H]3CCC4=Cc5oncc5C[C@]4(C)[C@H]3CC[C@@]21C`, for which, in assay [2], the activation is -1.05%.

For `C#CCN(C)[C@H](C)Cc1ccccc1`, the Potency result in assay [4] is “inactive”. The compound was called inactive in assay [9].

As for `Oc1cc(Cl)ccc1Oc1ccc(Cl)cc1Cl`, the Potency result in assay [4] was “inactive”. In addition, in [3], the activation is -14.4%.

As for `CN(C)/N=N/c1nc[nH]c1C(N)=O`, the activation in assay [2] is -3.3%.

Take `CCCC1CCCCN1` (stereo not given): the Potency entry in assay [4] is “inactive”.

For the compound `CC[N+]1(C)CCCC(OC(=O)C(O)(c2ccccc2)c2ccccc2)C1` (stereo not given), the Potency result in [4] was “inactive”.

Turning to `CN(C)CCN(C)CCc1ccc(Cl)c(Cl)c1`, the Potency result in [4] is “inactive”. For the same compound, the compound was called inactive in [9].
